From the supplement of paper PMC11732987, “Enantioselective OTUD7B fragment discovery through chemoproteomics screening and high-throughput optimisation” (Communications Chemistry, 2025)

Target: T1, USP38 (UniProt Q8NB14)
T1 sequence (whole entry): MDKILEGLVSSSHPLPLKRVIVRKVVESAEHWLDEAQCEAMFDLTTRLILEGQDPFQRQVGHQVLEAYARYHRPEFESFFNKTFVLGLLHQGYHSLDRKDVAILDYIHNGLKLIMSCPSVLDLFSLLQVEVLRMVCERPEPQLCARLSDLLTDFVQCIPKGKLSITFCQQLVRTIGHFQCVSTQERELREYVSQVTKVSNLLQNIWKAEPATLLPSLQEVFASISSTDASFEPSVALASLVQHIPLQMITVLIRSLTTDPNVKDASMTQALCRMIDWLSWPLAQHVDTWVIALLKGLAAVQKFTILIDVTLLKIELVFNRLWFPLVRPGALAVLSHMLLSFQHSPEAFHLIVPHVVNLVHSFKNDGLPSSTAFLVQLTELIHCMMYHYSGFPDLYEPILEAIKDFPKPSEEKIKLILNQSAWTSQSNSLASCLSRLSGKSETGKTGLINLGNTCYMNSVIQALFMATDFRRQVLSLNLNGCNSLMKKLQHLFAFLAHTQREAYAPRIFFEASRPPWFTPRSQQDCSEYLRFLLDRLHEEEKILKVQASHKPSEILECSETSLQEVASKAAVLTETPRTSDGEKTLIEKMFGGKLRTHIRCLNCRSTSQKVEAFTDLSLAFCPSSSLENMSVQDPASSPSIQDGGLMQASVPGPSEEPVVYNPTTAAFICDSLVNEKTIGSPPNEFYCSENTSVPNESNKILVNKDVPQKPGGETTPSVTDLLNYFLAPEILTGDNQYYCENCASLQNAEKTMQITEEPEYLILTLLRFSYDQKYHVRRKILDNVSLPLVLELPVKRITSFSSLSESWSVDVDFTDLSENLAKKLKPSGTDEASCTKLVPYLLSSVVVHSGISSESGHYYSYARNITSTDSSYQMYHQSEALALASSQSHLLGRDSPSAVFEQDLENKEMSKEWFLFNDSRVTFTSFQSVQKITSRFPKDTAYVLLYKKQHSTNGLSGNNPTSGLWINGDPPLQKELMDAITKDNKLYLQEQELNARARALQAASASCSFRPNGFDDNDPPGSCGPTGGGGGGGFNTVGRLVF
Assay: log2 ratio of Biotin-Ahx-Ub-VS probe labelling (compound/DMSO); higher = less target engagement, active = hit call of the paper (q ≤ 0.05, log2 ratio ≤ -1)
Conditions: compound concentration: 0.78uM; treatment time: 3 h
How it was run: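 HEK293T lysate (495 µg per sample, in Tris/CHAPS/IGEPAL buffer with protease inhibitors) was treated in triplicate with compound over a concentration series or DMSO for 3 h, then with Biotin-Ahx-Ub-VS (0.5 µM final) for 1 h. Labelled DUBs were NeutrAvidin-enriched, digested with LysC and trypsin, and run by diaPASEF LC-MS/MS. Spectronaut label-free protein quantities were global-median-normalised. Values are average log2 ratios compound/DMSO from an unpaired t-test, using proteins with ≥2 unique peptides.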

log2 ratio of Biotin-Ahx-Ub-VS probe labelling, inactive:
O=C(CCl)NC1CCCc2ccccc21 (centres undefined) -0.0722
O=C(CCl)N[C@@H]1CCCc2ccccc21 -0.208
O=C(CCl)N[C@H]1CCCc2ccccc21 -0.147

Same assay, conditions: compound concentration: 1.56uM; treatment time: 3 h

log2 ratio of Biotin-Ahx-Ub-VS probe labelling, inactive:
O=C(CCl)NC1CCCc2ccccc21 (centres undefined) -0.0473
O=C(CCl)N[C@@H]1CCCc2ccccc21 -0.105
O=C(CCl)N[C@H]1CCCc2ccccc21 -0.192

Same assay, conditions: compound concentration: 3.13uM; treatment time: 3 h

log2 ratio of Biotin-Ahx-Ub-VS probe labelling, inactive:
O=C(CCl)NC1CCCc2ccccc21 (centres undefined) -0.124
O=C(CCl)N[C@@H]1CCCc2ccccc21 -0.116
O=C(CCl)N[C@H]1CCCc2ccccc21 -0.169

Same assay, conditions: compound concentration: 6.25uM; treatment time: 3 h

log2 ratio of Biotin-Ahx-Ub-VS probe labelling, inactive:
O=C(CCl)NC1CCCc2ccccc21 (centres undefined) -0.102
O=C(CCl)N[C@@H]1CCCc2ccccc21 -0.253
O=C(CCl)N[C@H]1CCCc2ccccc21 -0.0221

Same assay, conditions: compound concentration: 12.5uM; treatment time: 3 h

log2 ratio of Biotin-Ahx-Ub-VS probe labelling, inactive:
O=C(CCl)NC1CCCc2ccccc21 (centres undefined) -0.214
O=C(CCl)N[C@@H]1CCCc2ccccc21 -0.127
O=C(CCl)N[C@H]1CCCc2ccccc21 -0.0585

Same assay, conditions: compound concentration: 25uM; treatment time: 3 h

log2 ratio of Biotin-Ahx-Ub-VS probe labelling, inactive:
O=C(CCl)NC1CCCc2ccccc21 (centres undefined) -0.157
O=C(CCl)N[C@@H]1CCCc2ccccc21 -0.107
O=C(CCl)N[C@H]1CCCc2ccccc21 -0.166

Same assay, conditions: compound concentration: 50uM; treatment time: 3 h

log2 ratio of Biotin-Ahx-Ub-VS probe labelling, inactive:
O=C(CCl)NC1CCCc2ccccc21 (centres undefined) -0.0382
O=C(CCl)N[C@@H]1CCCc2ccccc21 -0.0917
O=C(CCl)N[C@H]1CCCc2ccccc21 -0.069

Same assay, conditions: compound concentration: 100uM; treatment time: 3 h

log2 ratio of Biotin-Ahx-Ub-VS probe labelling, inactive:
O=C(CCl)NC1CCCc2ccccc21 (centres undefined) -0.104
O=C(CCl)N[C@@H]1CCCc2ccccc21 -0.166
O=C(CCl)N[C@H]1CCCc2ccccc21 -0.102

Same assay, conditions: compound concentration: 200uM; treatment time: 3 h

log2 ratio of Biotin-Ahx-Ub-VS probe labelling, inactive:
O=C(CCl)NC1CCCc2ccccc21 (centres undefined) -0.148
O=C(CCl)N[C@@H]1CCCc2ccccc21 -0.233
O=C(CCl)N[C@H]1CCCc2ccccc21 -0.211

Target: T2, ALG13 (UniProt Q9NP73)
T2 sequence (whole entry): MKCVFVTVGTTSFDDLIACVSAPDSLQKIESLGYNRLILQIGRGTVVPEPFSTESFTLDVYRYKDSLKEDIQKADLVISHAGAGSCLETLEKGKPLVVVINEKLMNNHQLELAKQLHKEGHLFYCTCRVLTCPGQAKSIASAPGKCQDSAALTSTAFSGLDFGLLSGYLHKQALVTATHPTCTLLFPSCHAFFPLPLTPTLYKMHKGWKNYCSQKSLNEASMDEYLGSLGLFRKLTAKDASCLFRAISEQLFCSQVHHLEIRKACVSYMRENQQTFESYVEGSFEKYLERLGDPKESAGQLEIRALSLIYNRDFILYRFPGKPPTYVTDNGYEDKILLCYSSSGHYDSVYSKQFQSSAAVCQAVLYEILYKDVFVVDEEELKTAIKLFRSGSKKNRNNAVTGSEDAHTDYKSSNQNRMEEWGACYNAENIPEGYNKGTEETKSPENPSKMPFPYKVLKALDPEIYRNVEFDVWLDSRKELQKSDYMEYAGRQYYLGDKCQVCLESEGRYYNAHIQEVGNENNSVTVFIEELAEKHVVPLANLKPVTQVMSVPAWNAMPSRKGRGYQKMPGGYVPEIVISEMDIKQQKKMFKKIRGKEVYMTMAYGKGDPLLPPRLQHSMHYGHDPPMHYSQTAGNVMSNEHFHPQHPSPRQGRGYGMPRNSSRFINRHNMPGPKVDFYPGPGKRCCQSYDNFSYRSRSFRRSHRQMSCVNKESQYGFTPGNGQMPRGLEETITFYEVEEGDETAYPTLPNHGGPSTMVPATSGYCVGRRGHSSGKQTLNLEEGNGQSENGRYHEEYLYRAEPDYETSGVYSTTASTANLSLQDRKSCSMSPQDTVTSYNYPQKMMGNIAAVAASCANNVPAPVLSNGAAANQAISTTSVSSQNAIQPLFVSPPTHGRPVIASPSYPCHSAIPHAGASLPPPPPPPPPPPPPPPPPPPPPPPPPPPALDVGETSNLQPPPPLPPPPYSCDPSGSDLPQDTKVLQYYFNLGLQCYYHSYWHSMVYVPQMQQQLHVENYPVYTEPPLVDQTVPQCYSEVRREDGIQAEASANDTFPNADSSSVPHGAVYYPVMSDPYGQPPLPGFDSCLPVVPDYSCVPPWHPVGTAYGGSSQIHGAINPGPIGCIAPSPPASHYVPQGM
Assay: log2 ratio of Biotin-Ahx-Ub-VS probe labelling (fragment/DMSO); higher = less target engagement (more negative = stronger competition), active = hit call of the paper (q ≤ 0.05, log2 ratio ≤ -1)
Conditions: compound concentration: 200 uM; treatment time: 3 h
How it was run: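 Values give the average log2 ratio of fragment to vehicle, assessed by unpaired t-test on global-median-normalised Spectronaut label-free quantities. Proteins needed ≥2 unique peptides. HEK293T lysate (495 µg per sample) was treated in triplicate with fragment at 200 µM or vehicle for 3 h and then with Biotin-Ahx-Ub-VS at 0.5 µM final for 1 h. Labelled DUBs were NeutrAvidin-enriched, digested and run by diaPASEF LC-MS/MS.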

log2 ratio of Biotin-Ahx-Ub-VS probe labelling, inactive:
Cc1cccc(N(CCC#N)C(=O)CCl)c1C -0.29
O=C(CCl)NCC(=O)N1CCCC1 0.0112
Cl.O=C(CCl)NC1(c2ncccn2)CCC1 0.0863
Cc1ccccc1OCC(=O)N1CCN(C(=O)CCl)CC1 -0.255
O=C(CCl)N1CCOC2(CCC2)CC1 -0.588
O=C(CCl)N1CCOC(CCc2ccccc2)C1 (centres undefined) -0.284
CCC(NC(=O)CCl)c1ccc(Cl)cc1 (centres undefined) 0.101
COc1cc(Cl)c(C)cc1NC(=O)CCl -0.216
O=C(CCl)NCc1cccc(F)c1 -0.54
O=C(CCl)NCc1cccc(N2CCCC2=O)c1 -0.0431
Cl.O=C(CCl)NCc1cc2c(nc1O)CCCC2 -0.00624
COc1ccc(CN(C)C(=O)CCl)cc1 -0.466
CC1CCc2onc(CNC(=O)CCl)c2C1 (centres undefined) 0.206
N#Cc1ccccc1N1CCN(C(=O)CCl)CC1 -0.383
Cl.O=C(CCl)N1CCc2ncncc2C1 -0.17
Cc1cc(Cl)ccc1NC(=O)CCl -0.00605
Cc1ccc(CC(NC(=O)CCl)c2ccccn2)cc1.Cl (centres undefined) -0.831
O=C(CCl)N1CCC(C(=O)N2CCCC2)CC1 0.141
CCc1c[nH]c(CNC(=O)CCl)n1.Cl 0.0285
O=C(CCl)NC(Cn1ccccc1=O)c1ccccc1 (centres undefined) 0.152
Cc1nnc(C(NC(=O)CCl)c2ccccc2)n1C (centres undefined) -0.558
Cc1cccc2nc(CCNC(=O)CCl)cn12.Cl -0.496
Cc1cccnc1NC(=O)C1CCN(C(=O)CCl)CC1.Cl 0.0719
COc1cccc(CN(C)C(=O)CCl)c1 -0.0162
Cl.O=C(CCl)NCCN1CCc2ccccc21 -0.000809
O=C(CCl)N1CCC(c2nc3ccccc3o2)CC1 -0.377
O=C(CCl)NC1CCC(C(F)(F)F)CC1 (centres undefined) 0.187
Cc1nc(CNC(=O)CCl)c2ccccn12.Cl -0.085
O=C(CCl)NC1CCS(=O)(=O)c2ccccc21 (centres undefined) -0.299
O=C(CCl)N1CCC(=C(F)CO)C1 -0.0371
O=C(CCl)Nc1cccc2ncccc12 -0.13
O=C(CCl)Nc1cccc(C(=O)N2CCSCC2)c1 0.254
